PubChem BioAssay (NCI)
The panel holds about 79,000 compounds, 15% with a hit somewhere; the sample as a whole holds those more often. The source made the active and inactive calls. Rule as the data show it: active = growth inhibition above about 70%; inactive = the rest.

experiment: NCI Yeast Anticancer Drug Screen. Data for the sgs1 mgt1 strain (AID 161);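 also: 0% = growth of cultures given vehicle only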; conditions: S. cerevisiae sgs1 mgt1 strain, at 50.0 µM, active compounds read high
Procedure, shortened: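 Mutant yeast exposed to compound; growth scored against vehicle-only wells.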

| Structure (SMILES) | growth inhibition |
| --- | --- |
| [Cl][Cu][Cl].c1ccc2c(c1)Sc1ccccc1[N+]2=c1ccc2nc3ccccc3sc-2c1 | 29.8% (inactive) |
| CC1c2ccccc2-c2ccccc21 | 7.25% (inactive) |
| Cc1nc2ccccc2c(=O)n1C | 10.7% (inactive) |
| CC(=O)OCC(=O)C1(C)CCC2(C)CCC3(C)C(=CC(=O)C4C5(C)CCC(=O)C(C)(C)C5CCC43C)C2C1 (stereo not drawn) | 2.7% (inactive) |
| CC(=O)OC(C)c1cc2c(s1)C(=O)c1sccc1C2=O (stereo not drawn) | 88.8% (active) |
| O=[N+]([O-])c1ccc2c(c1)nc(-c1ccccn1)n2CCc1ccncc1 | 99% (active) |
| COc1ccc2c(c1)s/c(=N/N)n2CCCS(=O)(=O)O | 20.9% (inactive) |
| NC(Cc1ccc(O)cc1)C(=O)OCc1ccccc1 (stereo not drawn) | 15.1% (inactive) |
| N#CSCC(=O)CCC(=O)O | -8.8% (inactive) |
| Brc1ccc(C2NC(c3ccccc3)c3c(ccc4ccccc34)O2)cc1 (stereo not drawn) | 90.9% (active) |
| CCN(CC)C(=O)c1cncc(C(N)=O)c1 | 28% (inactive) |
| Cc1ccc(/C=C/c2cc(/C=C/c3ccc(C)cc3)c([N+](=O)[O-])cc2[N+](=O)[O-])cc1 | -2.3% (inactive) |
| Oc1ccc(Cl)cc1/C=N\N=C\c1cc(Cl)ccc1O | 5.75% (inactive) |
| Cc1nc(=S)c2cnn(-c3ccccc3)c2[nH]1 | -3.9% (inactive) |
| C=CCN(CC=C)C(=S)NC(=O)c1ccccc1 | 53.2% (inactive) |
| O=CNC(Cc1cnc[nH]1)C(=O)O (stereo not drawn) | -48.1% (inactive) |
| CC(=O)Oc1ccc2ccccc2c1CN(C(C)=O)c1ccc(C)cc1 | -10.1% (inactive) |
| c1ccc(-n2nnc3c2CCCC3)cc1 | -6.1% (inactive) |
| CCCCCCC1OCCO1 | 16.5% (inactive) |
| CCN(CC)C1=Nc2ccccc2N(c2ccccc2)C(SC)=C1 | 6.15% (inactive) |
| Nc1ccc(N)c2cc(S(=O)(=O)O)ccc12 | -5.1% (inactive) |
| Cc1nc2nn[nH]n2c(=O)c1CCO | 16.2% (inactive) |
| COc1nc(Cl)nc(C(N)=O)c1N | -11.5% (inactive) |

experiment: NCI Yeast Anticancer Drug Screen. Data for the cln2 rad14 strain (AID 165);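 also: 0% = growth equal to vehicle treated cultures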; conditions: S. cerevisiae cln2 rad14 strain, at 50.0 µM, active compounds read high
Procedure, shortened: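 Each compound was tested on cln2 rad14 yeast. Inhibition of growth was calculated against vehicle-exposed controls.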

| Structure (SMILES) | growth inhibition |
| --- | --- |
| CC=C(c1ccccc1)c1ccccc1 | -10% (inactive) |
| CC(=O)c1ccc2c(c1)-c1ccc(C(C)=O)cc1-2 | -11% (inactive) |
| N#Cc1n[nH]n(C2CCCCC2)c1=O | -0.3% (inactive) |
| CCC(C1=CCCCC1)c1nc2c([nH]1)c(=O)n(C)c(=O)n2C (stereo not drawn) | 8.65% (inactive) |
| CCCCNS(=O)(=O)c1ccccc1 | 9.65% (inactive) |
| CSc1ccc(NC(=O)NNP(=S)(Oc2ccc(C(C)(C)C)cc2)Oc2ccc(C(C)(C)C)cc2)cc1 | 13.8% (inactive) |
| CC(C(=O)O)C1(O)CCCCC1 (stereo not drawn) | -25.4% (inactive) |
| CC(C)(N)COC(=O)c1ccc([N+](=O)[O-])cc1 | 0.15% (inactive) |
| C=CCOC(=O)NC(Cc1ccc(O)cc1)C(=O)O (stereo not drawn) | 3.65% (inactive) |
| C/C(CC(=O)Nc1ccc(C)c(C)c1)=N\NC(N)=O | -5.35% (inactive) |
| O=C(c1ccccc1)C(O)(c1ccccc1)C(c1ccccc1)c1ccccc1 (stereo not drawn) | 13% (inactive) |
| CC(=O)OC1COC(n2cnc3c(N)ncnc32)C(OC(C)=O)C1OC(C)=O (stereo not drawn) | -26.1% (inactive) |
| O=C(Nc1cccc2ccccc12)c1ccc(Cl)c(Cl)c1 | 43.8% (inactive) |
| [O-][n+]1c2ccccc2nn1-c1ccccc1 | -21.4% (inactive) |
| COc1ccc(/C=C2/SC(=Nc3ccccc3)N(NC(=O)Cc3ccccc3)C2=O)c(OC)c1 | -12.8% (inactive) |
| CCOc1c(Cc2ccccc2)c(=O)n2c3ccccc3n3c(=O)n(C)c(=O)c1c23 | 11.8% (inactive) |
| CCCCc1noc(N)c1SCC | -39.6% (inactive) |
| [Cl][Cu][Cl].c1ccc2c(c1)Sc1ccccc1[N+]2=c1ccc2nc3ccccc3sc-2c1 | 2.7% (inactive) |
| CC1c2ccccc2-c2ccccc21 | -3.15% (inactive) |
| Cc1nc2ccccc2c(=O)n1C | 2.35% (inactive) |

| Structure (SMILES) | growth inhibition |
| --- | --- |
| CC(=O)OCC(=O)C1(C)CCC2(C)CCC3(C)C(=CC(=O)C4C5(C)CCC(=O)C(C)(C)C5CCC43C)C2C1 (stereo not drawn) | -2.25% (inactive) |
| CC(=O)OC(C)c1cc2c(s1)C(=O)c1sccc1C2=O (stereo not drawn) | 89% (active) |
| O=[N+]([O-])c1ccc2c(c1)nc(-c1ccccn1)n2CCc1ccncc1 | 87% (active) |
| COc1ccc2c(c1)s/c(=N/N)n2CCCS(=O)(=O)O | 23.1% (inactive) |
| NC(Cc1ccc(O)cc1)C(=O)OCc1ccccc1 (stereo not drawn) | -11.2% (inactive) |
| N#CSCC(=O)CCC(=O)O | -15% (inactive) |
| Brc1ccc(C2NC(c3ccccc3)c3c(ccc4ccccc34)O2)cc1 (stereo not drawn) | 61.2% (inactive) |
| CCN(CC)C(=O)c1cncc(C(N)=O)c1 | 10.8% (inactive) |
| Cc1ccc(/C=C/c2cc(/C=C/c3ccc(C)cc3)c([N+](=O)[O-])cc2[N+](=O)[O-])cc1 | -61.8% (inactive) |
| Oc1ccc(Cl)cc1/C=N\N=C\c1cc(Cl)ccc1O | -36.1% (inactive) |
| Cc1nc(=S)c2cnn(-c3ccccc3)c2[nH]1 | -57.2% (inactive) |
| C=CCN(CC=C)C(=S)NC(=O)c1ccccc1 | 16.9% (inactive) |
| O=CNC(Cc1cnc[nH]1)C(=O)O (stereo not drawn) | -68.2% (inactive) |
| CC(=O)Oc1ccc2ccccc2c1CN(C(C)=O)c1ccc(C)cc1 | -19.4% (inactive) |
| c1ccc(-n2nnc3c2CCCC3)cc1 | -23.8% (inactive) |
| CCCCCCC1OCCO1 | -12.8% (inactive) |
| CCN(CC)C1=Nc2ccccc2N(c2ccccc2)C(SC)=C1 | -6.45% (inactive) |
| Nc1ccc(N)c2cc(S(=O)(=O)O)ccc12 | 6.4% (inactive) |
| Cc1nc2nn[nH]n2c(=O)c1CCO | 14.2% (inactive) |
| COc1nc(Cl)nc(C(N)=O)c1N | -11.1% (inactive) |
